# Source: PubChem BioAssay (NCI)
# The panel holds about 79,000 compounds, 15% with a hit somewhere; the sample as a whole holds those more often. A number with no mark means an inactive call. Active and inactive are the calls of the source. No stated cut-off is given here; in the data, active means growth inhibition above about 70%; inactive means the rest.
# Tests used:
# [1] = NCI Yeast Anticancer Drug Screen. Data for the rad50 strain (AID 155);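 further: 0% = growth of vehicle-only cultures of the same strain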; details: S. cerevisiae rad50 strain growth inhibition; at 50.0 µM; stronger effect = higher value
# Summary of the method: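 Readout: growth inhibition relative to vehicle-treated cultures. Compound exposure was carried out in a genetically defined yeast strain deficient in DNA damage repair.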
# [2] = NCI Yeast Anticancer Drug Screen. Data for the mec2-1 strain (AID 157); details: S. cerevisiae mec2-1 strain, at 50.0 µM, stronger effect = higher value
# Summary of the method: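 Test agents were screened against the mec2-1 yeast strain, with defined DNA repair or cell cycle alteration. Growth was scored as inhibition against vehicle-only controls.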
# [3] = NCI Yeast Anticancer Drug Screen. Data for the sgs1 mgt1 strain (AID 161);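 further: 0% = growth of cultures given vehicle only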; details: S. cerevisiae sgs1 mgt1 strain, at 50.0 µM, stronger effect = higher value
# Summary of the method: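 Mutant yeast exposed to compound; growth scored against vehicle-only wells.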
# [4] = NCI Yeast Anticancer Drug Screen. Data for the cln2 rad14 strain (AID 165);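 further: 0% = growth equal to vehicle treated cultures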; details: S. cerevisiae cln2 rad14 strain, at 50.0 µM, stronger effect = higher value
# Summary of the method: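 Growth of compound-exposed yeast (cln2 rad14 genotype) measured and expressed as inhibition relative to vehicle.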
# [5] = NCI Yeast Anticancer Drug Screen. Data for the bub3 strain (AID 167); details: S. cerevisiae bub3 mutant strain, at 50.0 µM, stronger effect = higher value
# Summary of the method: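 Readout: yeast growth inhibition, expressed relative to vehicle-only wells. The test organism is a mutant strain from a panel with lesions in DNA repair or checkpoint genes.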
# [6] = NCI Yeast Anticancer Drug Screen. Data for the mlh1 rad18 strain (AID 175); details: S. cerevisiae mlh1 rad18 strain growth inhibition; at 50.0 µM; stronger effect = higher value
# Summary of the method: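 In this whole-cell yeast screen, a strain with altered DNA damage repair is challenged with compound, and its growth is measured against matched vehicle-treated controls.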
SMILES,growth inhibition [1],growth inhibition [2],growth inhibition [3],growth inhibition [4],growth inhibition [5],growth inhibition [6]
COc1ccc(Nc2cnc3cc(N)ccc3n2)cc1OC,-15.3%,-21.6%,-38.5%,-8.35%,-30.3%,1.7%
COc1cc2c(cc1OC)C1CC(CC(N)=O)(C(N)=O)CCN1CC2 (stereo unspecified),2.35%,16.6%,14.6%,-49.5%,1.5%,17.5%
CC(O)(/C=C/c1ccccc1)P(=O)(O)c1ccccc1 (stereo unspecified),-40%,-13.2%,-29.1%,-13%,-13.3%,9.4%
COC1=C(O)C(=O)C(OC)=C(O)C1=O,-19.5%,-8.65%,-13.5%,-1.4%,9.75%,-19.6%
CCC12C[N+]3([O-])CCc4c([nH]c5ccccc45)C(C(=O)OC)(c4cc5c(cc4OC)N(C)C4C(O)(C(=O)OC)C(OC(C)=O)C6(CC)C=CCN7CCC54C76)CC(C3)C1O2 (stereo unspecified),-8.15%,-24.1%,-14%,-9.8%,-2.2%,-31.7%
CCOC(=O)c1cnc(C)nc1Nc1ccccc1,5.75%,11.4%,-0.8%,-21.4%,0.9%,-23.7%
O=C1c2ccccc2C(=O)N1CCn1[nH]c(=O)c2ccccc2c1=O,-3.25%,-10.4%,-6.55%,8.9%,-3.6%,14.1%
CN(C)c1ncnc2c1cnn2C1OC(CO)C(O)C1O (stereo unspecified),5.85%,14.2%,17.3%,15.2%,19.6%,30.7%
CCCCCC(=O)OCC[N+](C)(C)C,-29.8%,-29.9%,-6.95%,4.85%,-25.2%,-13.2%
CC(C)(C)c1ccc(S(=O)(=O)/C=C/c2ccccc2)cc1,-2.4%,35%,-9.3%,26.1%,4.1%,6.3%
COC(=O)C1CC=CCC1 (stereo unspecified),23.1%,-8.05%,6.85%,14.2%,1.15%,32.4%
COC(=O)C(C)CC(=O)c1ccc2ccc3cccc4ccc1c2c34 (stereo unspecified),-16.9%,-18.4%,-2.05%,-35.4%,19.4%,-4.2%
COC1OC(C)CC(O)C1O (stereo unspecified),5.3%,-7.05%,14.7%,-57.6%,2.7%,-37.8%
Cn1cnc([N+](=O)[O-])c1Sc1n[nH]c(-c2ccc(Cl)cc2)n1,-11.6%,1.7%,-7.75%,21.4%,17.1%,-6.05%
C=C(Cl)C(Cl)(CBr)CCC(Cl)C(C)C (stereo unspecified),65%,15.5%,85.2% (active),73.7% (active),75.6% (active),72% (active)
Ic1ccc(Nc2ncnc3sc4c(c23)CCCC4)cc1,24.2%,-14%,-16.9%,15.8%,7.25%,-7.65%
CCOC(=O)CCCc1ccccc1,-13.2%,-32.5%,-2.65%,32.2%,4.05%,-2.25%
Nc1cc(Cc2ccccc2)ccc1O,42.5%,25.8%,58.8%,18.8%,31.2%,46.7%
COC(=O)CC1(O)C=CC(=O)c2ccccc21 (stereo unspecified),2.35%,-6.65%,-3.8%,-25.9%,44%,-5.7%
N#C/C(=C\c1ccc[nH]1)C(=O)c1ccccc1,-5.7%,-11.8%,-18.9%,16.5%,1.15%,-28.6%
CN(C=C(C#N)C#N)c1ccccc1,8.7%,-4.65%,-0.1%,-3.95%,9.05%,16.4%

SMILES,growth inhibition [1],growth inhibition [2],growth inhibition [3],growth inhibition [4],growth inhibition [5],growth inhibition [6]
CC(=O)OC1(C#N)CC2OC1C1N=NN(C(=O)OC(C)(C)C)C21 (stereo unspecified),18.2%,2.15%,4.8%,21.8%,16.1%,19.2%
CC1CC(NC(=O)/C=C/C(=O)O)CC(C)(C)C1 (stereo unspecified),-2.85%,1.05%,9%,-2.95%,33.9%,-0.2%
Nc1nc2cc(COc3ccc(C(=O)O)cc3)ccc2nc1-c1ccccc1,-28.6%,-17.9%,-13.8%,-2.9%,-26.2%,-15.1%
CN(C)CCCNC(=O)CCNC(=O)c1cc(NC(=O)c2cc(NC(=O)c3cc(NC(=O)c4nccn4C)cn3C)cn2C)cn1C,24.4%,-23.4%,-17.2%,12.4%,-5.15%,7.15%
C[Si](C)(CCCOC(N)=O)COC(N)=O,-15.2%,-6.55%,-18.4%,-4.1%,4.8%,-18.9%
CC1C=CCC2C(=O)OC(=O)C12 (stereo unspecified),10.3%,-1.65%,-4.65%,-3.8%,-0.75%,15.6%
Nc1ccc2ccccc2c1S(=O)(=O)O,16.1%,-6.4%,15%,4.65%,-2.4%,-27%
O=S1(=O)CCC(Br)c2ccccc2C1 (stereo unspecified),6.15%,21%,-7%,14.2%,3.85%,-5.4%
Cc1ccc(N=Cc2cc(Cl)cc(Cl)c2OC(=O)c2ccccc2)cc1C,81.8% (active),91.7% (active),91% (active),90.2% (active),96.5% (active),93.3% (active)
Cc1cc(C)cc([N+](=O)[O-])c1,8.5%,-19%,1.3%,20.1%,4.65%,-26.3%
O=C1NC2(CCCCC2)C(=O)N1CCN1C(=O)NC2(CCCCC2)C1=O,6.7%,4.2%,-1.8%,8.85%,-14.3%,-10.5%
CCCc1cc(=O)oc2c3c(c4c(c12)OC(C)(C)CC4)O[C@H](C)C(C)C3=O (stereo partly specified),-26.9%,-30%,-28.8%,0.4%,6.85%,-45%
O=C(O)CCC1CCCO1 (stereo unspecified),-5.4%,-9.35%,-9.3%,10.2%,15.3%,-0.6%
Nc1ccn(C2OC(COP(=O)(O)O)C(O)C2O)c(=O)n1 (stereo unspecified) (tested in a mixture with another compound),-3.8%,-4.25%,-0.75%,-44.4%,1.15%,14.1%
O=C(O)c1ccc(CSc2ccccc2C(=O)O)cc1,16.4%,-16.6%,-6.95%,15.4%,-14.7%,33.8%
Cc1cc(S(=O)(=O)O)c(NC(=O)C(=O)C2C=CCS2(=O)=O)cc1Cl (stereo unspecified),-5.2%,-20.8%,-8.65%,1.8%,-8.15%,-8.85%
N#CC12CC3CC(CC(C3)C1)C2,-3.9%,-1.5%,-15%,-45%,-9.3%,4.35%
C[C@@H]1CC[C@]2(C)C3(C)CC[C@]2(OC3=O)[C@@]12CC(c1ccoc1)OC2=O (stereo partly specified),-5.9%,-13.8%,-9.35%,-7.45%,-5.45%,-42.3%
Clc1ccc(Cc2ccc(Br)cc2)cc1,43.6%,-10.3%,38.5%,2.45%,49%,13.2%
Cn1ncc2c(=O)[nH]c(-c3ccccc3)nc21,-0.75%,-8.35%,-5.9%,3.55%,-3.05%,-6.3%
